A selection: hits, their analogues and other compounds. The true share with any hit is near 4%.
RecA intein inh = Mtb RecA intein splicing inhibitors, primary screen, biochemical, fluorescence, HTS | Protein RecA (Mycobacterium tuberculosis (strain ATCC 25618 / H37Rv)), P9WHJ3 | cell-free RecA intein splicing | inhibition, % (concentration not given with the values) | 290,000 tested, 0.75% active; in the data active means inhibition above about 30%
Mtb bLac sens = beta-lactam sensitization of Mtb H37Rv, H37Rv; M. tuberculosis H37Rv growth with meropenem, percent inhibition; inhibition, % at 25 µM; 330,000 tested, 0.27% active; AID 434955, 2010; call rule not given here;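 further: growth measured after seven days incubation then overnight dye step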
Mtb FBA inh = Mtb FBA enzyme inhibitors, primary screen, biochemical, fluorescence, strain H37Rv; Fructose-bisphosphate aldolase (Mycobacterium tuberculosis (strain ATCC 25618 / H37Rv)), …; purified M. tuberculosis FBA, fluorescence read-out; 360,000 tested, 2.3% active; inhibition, % at 1 µM
GDH-TPI counter-1 = GDH-TPI coupling enzyme inhibitors, primary screen, artefact control for M. tuberculosis FBA inhibitor project, biochemical, absorbance, full deck; GDH-TPI coupled enzyme counterscreen, NADH absorbance; inhibition, % at 4.8 µM; 360,000 tested, 1.2% active; AID 588335, 2011; in the data active means inhibition above about 30%
Rv3671c protease = Rv3671c serine protease inhibitors, primary screen, biochemical, fluorescence polarization, M. tuberculosis H37Rv; inhibition, % at 5.96 µM; AID 2606, 2010; 320,000 tested, 0.048% active; in the data active means inhibition above about 38%;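 further: extracellular domain of Rv3671c used as enzyme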
UGM FP inh = M. tuberculosis UGM enzyme inhibitors, primary screen, biochemical, fluorescence polarization, single point. UDP-galactopyranose mutase (Mycobacterium tuberculosis (strain ATCC 25618 / H37Rv)), …. purified UGM, fluorescence polarization probe displacement. inhibition, % at 10 µM. 320,000 tested, 0.06% active; in the data active means inhibition above about 10%, passing the limit was not always enough
Target sequence (P9WIQ1 whole entry, looked up): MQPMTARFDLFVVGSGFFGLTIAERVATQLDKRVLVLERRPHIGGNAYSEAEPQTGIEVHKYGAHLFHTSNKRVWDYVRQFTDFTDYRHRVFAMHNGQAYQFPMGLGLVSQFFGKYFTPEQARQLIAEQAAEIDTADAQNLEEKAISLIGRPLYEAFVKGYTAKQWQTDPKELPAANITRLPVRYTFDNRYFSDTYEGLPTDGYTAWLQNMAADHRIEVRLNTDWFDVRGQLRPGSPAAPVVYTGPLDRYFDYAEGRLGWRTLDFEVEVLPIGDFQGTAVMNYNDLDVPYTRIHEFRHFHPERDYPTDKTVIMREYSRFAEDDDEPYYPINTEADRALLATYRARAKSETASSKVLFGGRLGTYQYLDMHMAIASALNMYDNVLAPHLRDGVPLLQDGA
Mtb FBA inh conf = M. tuberculosis aldolase blockers, biochemical, fluorescence, strain H37Rv, confirmation; purified M. tuberculosis FBA, fluorescence read-out; inhibition, % at 1 µM; 5,600 tested, 78% active; shares compounds with Mtb FBA inh
GDH-TPI counter-2 = GDH-TPI coupling enzyme inhibitors, artefact control for M. tuberculosis FBA inhibitor project, biochemical, fluorescence, high throughput. AID 652141, 2013. shares compounds with Mtb FBA inh. inhibition, % at 1 µM. 5,600 tested, 81% active. GDH-TPI coupled enzyme counterscreen; in the data active means inhibition above about 10%
A number is an active result; 0 = inactive; ? = inconclusive; - = not tested or not shown; + = active, no number. Unless noted, no stated cut-off is given here; in the data, active means inhibition above about 27%; inactive means the rest.

SMILES	RecA intein inh	Mtb bLac sens	Mtb FBA inh	GDH-TPI counter-1	Rv3671c protease	UGM FP inh	Mtb FBA inh conf	GDH-TPI counter-2
Cc1coc2cc3oc(=O)c4c(c3cc12)CCC4	0	0	-	-	0	0	-	-
COc1ccc(-c2c(NC(=O)C(C)C)n(C)c3ccccc3c2=O)cc1	0	?	37	0	0	0	+	+
CCOC(=O)c1cnc2nc(C)[nH]n2c1=O	0	0	0	0	0	-	-	-
O=C(O)c1ccc(-n2cc(-c3cc4ccccc4oc3=O)[nH]c2=S)cc1	-	-	32	0	-	-	139	99
CCS(CC)=NS(=O)(=O)c1ccc(NC(C)=O)cc1	0	0	64	0	0	-	98	87
c1cnn2c(-c3ccc4c(c3)CCO4)cnc2c1	-	-	0	0	-	-	-	-
CCc1ccc([C@@H]2C[C@H]3[C@@H](CN2S(=O)(=O)c2ccc(C)cc2)C(=O)C[C@@H](c2cccc(Cl)c2)N3S(=O)(=O)c2ccc(C)cc2)cc1	-	-	0	0	-	-	-	-
Cc1c(C)c2cc(Cl)c(OCC(=O)N3C[C@H]4C[C@@H](C3)c3cccc(=O)n3C4)cc2oc1=O	0	0	0	0	0	0	-	-
COCCn1cc(C(=O)N2CCCC(C)C2)c2c3ccccc3n(C)c2c1=O (configuration not stated)	0	0	45.4	0	0	0	0	0
COc1cc2oc(=O)c(CC(=O)N3C[C@H]4C[C@@H](C3)c3cccc(=O)n3C4)c(C)c2cc1Cl	-	-	44.9	0	-	-	35.0	28.3
CCOC(=O)c1c(-c2ccccc2Cl)cn2ccccc12	0	0	61.2	0	0	0	73.7	68.0
CC(=O)c1c(C)oc2ccc(N(C(C)=O)S(=O)(=O)c3cccc4cccnc34)cc12	0	0	0	0	0	0	-	-
COc1ccc(OC)c(/C=N\NC(=O)c2c(C)nc3cc(C)ccn23)c1	0	0	60.4	0	0	0	+	+
CCn1c2ccc(F)cc2c2nnc(SCCN3CCCCC3)nc21	0	0	0	0	-	0	-	-
Cc1ccc2nc(Cl)cc(=O)n2c1	-	-	45	0	-	-	130	88
Cc1cccc(C2=NN(c3ccccc3)[C@@H](C(=O)N3CCOC3=O)[C@@H]2c2ccc([N+](=O)[O-])cc2)c1	-	-	0	0	-	-	-	-
CCc1nc2ccc(C(=O)Nc3cccc(NS(C)(=O)=O)c3)cn2c1N(C)CCN1CCOCC1	-	-	0	0	-	-	-	-
CC(C#N)(NC(=O)COC(=O)c1ccccc1NCCO)C1CC1 (configuration not stated)	0	0	99	0	0	0	52	39
COCCCNC(=O)C[C@H]1C[C@H](C(=O)N2CCOCC2)[C@@]2(C)c3[nH]c4cc(-c5ccco5)ccc4c3CCN2C1=O	-	-	33	0	-	-	0	11
COC(=O)Nc1c(-c2ccccc2)nc2ccccn12	0	?	74.6	0	0	0	188.4	140.2
Cc1nc2c(c(C)nn2-c2ccccc2)c(C)c1CCC(=O)NCCCOC(C)C	0	?	41	0	0	0	40	36
CCCCNc1c(-c2cccc(-c3ccc(OC)cc3)c2)nc2ccc(C)cn12	0	0	30.7	0	0	0	0	0
COc1ccc2c(c1)C(=O)CC(O)(C(F)F)O2 (configuration not stated)	0	0	30.7	0	0	0	72.2	52.8
CCOc1ccccc1/C=C/c1cc(C(=O)O)c2ccccc2n1	0	0	29	0	0	0	91	71
CC1CCCCN1CCCNC(=O)CN1C(=O)c2cccnc2Oc2ccc(Cl)cc21 (configuration not stated)	0	?	0	0	0	0	-	-
SMILES	RecA intein inh	Mtb bLac sens	Mtb FBA inh	GDH-TPI counter-1	Rv3671c protease	UGM FP inh	Mtb FBA inh conf	GDH-TPI counter-2
Cc1ccc(NC(=O)CN2C(=O)N/C(=C\c3cccnc3)C2=O)cc1	0	0	0	0	0	0	-	-
Cc1ccc[n+](-c2[nH]c(=O)sc2/C=N/NC(=O)c2ccccc2[O-])c1	0	0	0	0	0	0	-	-
Cc1cc(N2CCN(C(=O)c3ccco3)CC2)n2ncc(-c3ccccc3)c2n1	0	0	0	0	0	0	-	-
Cc1c(-c2ccccc2)n(O)c(-c2ccc(N(C)C)cc2)[n+]1[O-]	-	-	57	0	-	-	126	109
COc1cccc(Cn2c(N)c(C#N)c3nc4ccccc4nc32)c1OC	0	0	0	0	0	0	-	-
CCC(C)NC(=O)CCc1c(C)nc2c(c(C)nn2-c2ccccc2)c1C (configuration not stated)	0	0	44	0	0	0	50	34
CC(=O)Cn1c2ccccc2n2nc(CCC(=O)O)c(=O)nc12	0	0	0	0	0	0	-	-
Cc1ccc(C(C(=O)NCC2CCCO2)N(C(=O)c2snc(C(N)=O)c2N)c2ccc(F)cc2)o1 (configuration not stated)	0	0	0	0	0	0	-	-
COCCCn1c(=O)c2ccccc2n(Cc2ccccc2)c1=O	0	0	0	0	0	0	-	-
OC(c1ccc(Cl)c(F)c1)c1ncc(-c2cccc3ccccc23)[nH]1 (configuration not stated)	-	-	0	0	-	-	-	-
CC(C)(C)c1ccc(C(=O)N2CCC2(C)C(=O)NCC(F)(F)F)cc1 (configuration not stated)	-	-	0	0	-	-	-	-
N#Cc1ccc(-c2ccc(F)cc2)nc1Oc1ccc(Cl)c(Cl)c1	0	0	0	0	0	0	-	-
O=[N+]([O-])c1cc(-c2ccc(/C=N/n3cnnc3)o2)ccc1Cl	0	0	0	0	0	0	-	-
CCc1cc2c(=O)c(-c3cscn3)coc2c(CN(C)C)c1O	0	0	41	0	0	0	161	125
O=C(COC(=O)COc1ccccc1)NC1CCCC1	-	0	0	0	0	0	-	-
CCN(CC)C(=O)[C@H]1C[C@H](CC(=O)NC(C)(C)C)C(=O)N2CCc3c([nH]c4cc(-c5ccco5)ccc34)[C@]12C	-	-	37.8	0	-	-	+	139.6
CCc1nc2c(OCc3ccccc3C(=O)OC)cccn2c1N(C)C(=O)CC(C)C	-	-	0	0	-	-	-	-
Cc1ccc(-n2c3nc(=O)n(C)c(=O)c-3cc3ccccc32)cc1	0	0	27.5	0	0	0	93.1	87.1
COc1ccc(C2CC(c3ccccc3OC(C)=O)=NN2C(C)=O)cc1 (configuration not stated)	0	0	49.9	0	0	0	108.7	74.8
COC(=O)C(C)Sc1nc2c(cnn2-c2ccc(Cl)cc2)c(=O)[nH]1 (configuration not stated)	0	0	0	0	0	0	-	-
Fc1ccc(-c2cnc[nH]2)cc1	0	0	0	0	0	0	-	-
CCn1c(=O)c2cc(C(=O)NCC(OC)OC)sc2c2ccccc21	0	0	61	0	0	0	+	179
O=C(COC(=O)c1ccccc1NCCO)NCCC1=CCCCC1	0	0	63	0	0	0	175	130
CCN1CCN(S(=O)(=O)c2ccc(Cl)c(C(=O)NC3CCCC3)c2)CC1	0	0	47	0	0	0	+	+
COc1cccc(C=NN(C)c2c([N+](=O)[O-])cc(C(F)(F)F)cc2[N+](=O)[O-])c1O	-	-	0	-	-	-	-	-
CCOC(=O)CSc1nc(-c2ccncc2)ccc1C#N	0	0	0	0	0	0	-	-
O=C(NCCO)c1cccc(-c2cccc3nncn23)c1	-	-	75	0	-	-	72	42
